This is part of a sample that, as a whole, favours compounds with a hit. Of some 79,000 tested, about 15% had one in any assay. The source made the active and inactive calls. Rule as the data show it: active = growth inhibition above about 70%; inactive = the rest.
Assays:
[1] = NCI Yeast Anticancer Drug Screen. Data for the rad52 strain (AID 147);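 also: 0% = growth of vehicle-treated control cultures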; settings: S. cerevisiae rad52 mutant growth inhibition, stronger effect = higher value
In short: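 Inhibition of yeast growth, referenced to vehicle controls, was the measured output for a strain with defective DNA damage repair.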

[2] = NCI Yeast Anticancer Drug Screen. Data for the wt1 strain (AID 149);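 also: 0% = growth of vehicle-treated wt1 cultures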; settings: S. cerevisiae wt1 strain (SPY 50644) growth inhibition, stronger effect = higher value
In short: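 Growth inhibition read against vehicle controls after compound exposure of the wt1 yeast strain.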

[3] = NCI Yeast Anticancer Drug Screen. Data for the rad50EPP+ strain (AID 151);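 also: 0% = growth of vehicle-treated control cultures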; settings: S. cerevisiae rad50 mutant strain, stronger effect = higher value
In short: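 Genetically defined yeast (rad50EPP+, DNA damage repair alteration) is grown with compound, and inhibition of growth is expressed relative to vehicle-treated controls.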

[4] = NCI Yeast Anticancer Drug Screen. Data for the mgt1 strain (AID 153); settings: S. cerevisiae mgt1 mutant growth inhibition, stronger effect = higher value
In short: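 In the mgt1 strain, test compounds were added and growth inhibition was determined relative to vehicle-treated controls.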

[5] = NCI Yeast Anticancer Drug Screen. Data for the rad50 strain (AID 155);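 also: 0% = growth of vehicle-only cultures of the same strain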; settings: S. cerevisiae rad50 strain growth inhibition, stronger effect = higher value
In short: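 Readout: growth inhibition relative to vehicle-treated cultures. Compound exposure was carried out in a genetically defined yeast strain deficient in DNA damage repair.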

[6] = NCI Yeast Anticancer Drug Screen. Data for the mec2-1 strain (AID 157); settings: S. cerevisiae mec2-1 strain, stronger effect = higher value
In short: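 Each compound was tested on mec2-1 yeast, a strain altered in DNA damage repair or cell cycle control. Growth inhibition is reported relative to vehicle.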

[7] = NCI Yeast Anticancer Drug Screen. Data for the rad14 strain (AID 159);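 also: 0% = growth of vehicle-treated control cultures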; settings: S. cerevisiae rad14 strain growth inhibition, stronger effect = higher value
In short: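 Growth inhibition vs vehicle controls; genetically altered yeast strain (DNA damage repair defect) treated with test compounds.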

[8] = NCI Yeast Anticancer Drug Screen. Data for the sgs1 mgt1 strain (AID 161);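 also: 0% = growth of cultures given vehicle only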; settings: S. cerevisiae sgs1 mgt1 strain, stronger effect = higher value
In short: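 Genetically altered yeast, compound exposure, growth inhibition relative to vehicle.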

[9] = NCI Yeast Anticancer Drug Screen. Data for the CLN2oe strain (AID 163);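 also: 0% = growth of vehicle-only control cultures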; settings: S. cerevisiae CLN2oe strain, stronger effect = higher value
In short: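 First, the altered yeast strain was treated with each compound; second, its growth was measured; finally, inhibition was derived by comparison with vehicle controls.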

[10] = NCI Yeast Anticancer Drug Screen. Data for the cln2 rad14 strain (AID 165);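 also: 0% = growth equal to vehicle treated cultures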; settings: S. cerevisiae cln2 rad14 strain, stronger effect = higher value
In short: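 Test compounds were added to cln2 rad14 yeast cultures; inhibition of growth was then determined by comparison with vehicle treatment.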

[11] = NCI Yeast Anticancer Drug Screen. Data for the bub3 strain (AID 167); settings: S. cerevisiae bub3 mutant strain, stronger effect = higher value
In short: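 Readout: yeast growth inhibition, expressed relative to vehicle-only wells. The test organism is a mutant strain from a panel with lesions in DNA repair or checkpoint genes.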

[12] = NCI Yeast Anticancer Drug Screen. Data for the mlh1 strain (AID 171);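 also: 0% = growth of vehicle-treated control cultures of the same strain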; settings: S. cerevisiae mlh1 strain growth inhibition, stronger effect = higher value
In short: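 Inhibition values reflect reduced yeast growth in the presence of compound, referenced to vehicle controls, using a strain chosen for its alteration in DNA repair or cell cycle control.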

[13] = NCI Yeast Anticancer Drug Screen. Data for the sgs1 strain (AID 173);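 also: 0% = growth of vehicle-only control cultures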; settings: S. cerevisiae sgs1 mutant, stronger effect = higher value
In short: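 Vehicle-treated cultures served as reference for growth inhibition of a yeast strain altered in DNA damage repair or cell cycle control after compound exposure.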

[14] = NCI Yeast Anticancer Drug Screen. Data for the mlh1 rad18 strain (AID 175); settings: S. cerevisiae mlh1 rad18 strain growth inhibition, stronger effect = higher value
In short: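 Inhibition values reflect reduced growth of mutant yeast versus vehicle-treated controls following compound exposure; the mutations affect DNA damage repair.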

[15] = NCI Yeast Anticancer Drug Screen. Data for the rad18 strain (AID 177); settings: S. cerevisiae rad18 mutant growth inhibition, stronger effect = higher value
In short: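 Steps: expose repair-mutant yeast to compound; measure growth; express as inhibition relative to vehicle control.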

[16] = at 5.0 µM (retest, dose inferred, filed as 0.5)
[17] = at 50.0 µM (retest, dose inferred, filed as 5.0)

Measured: growth inhibition

CN(Cc1cnc2nc(N)nc(N)c2n1)c1ccc(C(=O)NC(CCC(=O)O)C(=O)O)c2ccccc12 (configuration not stated)
inactive: [1]; at 1.2 µM 16% | [1]; at 3.7 µM 24% | [1]; at 11.0 µM 66% | [2]; at 1.2 µM 12% | [2]; at 3.7 µM 17% | [2]; at 11.0 µM 28% | [2]; at 33.0 µM 69% | [3]; at 1.2 µM 5% | [3]; at 3.7 µM 24% | [3]; at 11.0 µM 41% | [3]; at 33.0 µM 57% | [4]; at 1.2 µM -18% | [4]; at 3.7 µM 1% | [4]; at 11.0 µM 25% | [4]; at 33.0 µM 51% | [5]; at 1.2 µM -2% | [5]; at 3.7 µM 22% | [5]; [16] -4% | [5]; at 11.0 µM 60% | [6]; at 1.2 µM 17% | [7]; at 1.2 µM -2% | [7]; at 3.7 µM 11% | [7]; at 11.0 µM 49% | [8]; [16] 27% | [9]; at 1.2 µM -14% | [9]; at 3.7 µM -12% | [9]; at 11.0 µM -28% | [9]; at 33.0 µM 7% | [9]; at 100.0 µM 58% | [10]; [16] -6% | [10]; [17] 45% | [10]; at 50.0 µM 35.1% | [11]; at 1.2 µM -5% | [11]; at 3.7 µM -7% | [11]; [16] -49% | [11]; at 11.0 µM 2% | [11]; at 33.0 µM 57% | [12]; at 1.2 µM 17% | [12]; at 3.7 µM 32% | [12]; at 11.0 µM 42% | [12]; at 33.0 µM 66% | [13]; at 1.2 µM 26% | [13]; at 3.7 µM 36% | [13]; at 11.0 µM 58% | [14]; [16] -13% | [15]; at 1.2 µM 17% | [15]; at 3.7 µM 25% | [15]; at 11.0 µM 38%
active: [1]; at 33.0 µM 90% | [1]; at 100.0 µM 93% | [2]; at 100.0 µM 90% | [3]; at 100.0 µM 79% | [4]; at 100.0 µM 79% | [5]; at 33.0 µM 89% | [5]; [17] 80% | [5]; at 50.0 µM 81.2% | [5]; at 100.0 µM 92% | [6]; at 3.7 µM 72% | [6]; [16] 72% | [6]; at 11.0 µM 92% | [6]; at 33.0 µM 95% | [6]; [17] 94% | [6]; at 50.0 µM 87.2% | [6]; at 100.0 µM 96% | [7]; at 33.0 µM 82% | [7]; at 100.0 µM 91% | [8]; [17] 71% | [8]; at 50.0 µM 72.7% | [11]; [17] 72% | [11]; at 50.0 µM 80.3% | [11]; at 100.0 µM 84% | [12]; at 100.0 µM 83% | [13]; at 33.0 µM 82% | [13]; at 100.0 µM 85% | [14]; [17] 72% | [15]; at 33.0 µM 79% | [15]; at 100.0 µM 89%

From PubChem BioAssay (NCI)
